Reference: the OligoGym collection

Molecular target: VNN2
Experiment: pooled miR-30 sensor sort-seq; sequence = guide strand
Conditions: shRNA

First: TTAAATGACAGCAAAGCTCCTT
Second: TTGCACTTCAGCATTGTGCAGA
The sensor-assay potency score (higher = more potent) of the first is higher: 0.199 for the first, -0.233 for the second.

First: TTTCAAATCTTGTAGAAGCAGT
Second: TTAGCAGGTAAGTTATTGCTGA
The sensor-assay potency score (higher = more potent) of the first is lower: -0.249 for the first, -0.154 for the second.

First: TCTTCTTTTTGTAACATTCTGT
Second: TAAGTTATTGCTGAATTGCTGG
The sensor-assay potency score (higher = more potent) of the first is lower: -0.103 for the first, 0.0796 for the second.

Going from TTCTTTTTGTAACATTCTGTAG to TTTCGGTAAGTAGCACTTCAGG, the sensor-assay potency score (higher = more potent) falls from -1.08 to -1.26.

Compared with TATTGTATTGAAAGTAGCCATT, TATACTACTGAAATAGCCCTTC is higher in sensor-assay potency score (higher = more potent): -1.45 for the first, 0.854 for the second.

Going from TAAATGACAGCAAAGCTCCTTT to TAATAATATGAATATTAGCAGG, the sensor-assay potency score (higher = more potent) falls from 0.246 to -1.34.

Molecular target: VWA2
Experiment: as above
Conditions: shRNA

Compared with TTTCTTTGCTTACATGGACTTC, TTTGCTTACATGGACTTCCTGG is higher in sensor-assay potency score (higher = more potent): -1.06 for the first, 0.502 for the second.

First: TTGCTTACATGGACTTCCTGGA
Second: TTTGGTTGAACAGATCCTGAGG
The sensor-assay potency score (higher = more potent) of the first is higher: -0.0634 for the first, -0.36 for the second.

Going from TAGACCATCACATGCTTTGGGC to TAGCCGTCCAGTCCTTCTGGAA, the sensor-assay potency score (higher = more potent) falls from -0.664 to -1.51.

First: TTTGAAAACCATCCTCTTGATT
Second: TAACAGAAACATGATGTCCACT
The sensor-assay potency score (higher = more potent) of the first is higher: -0.884 for the first, -1.06 for the second.

First: TTGAAAATGAATCCAAGGGGAA
Second: TCTCACAAAGCTCTGCATCTGA
The sensor-assay potency score (higher = more potent) of the first is lower: -0.607 for the first, 0.327 for the second.

Going from TTTGTCATAGATGTGCAGCAGG to AAAACCATCCTCTTGATTCTTG, the sensor-assay potency score (higher = more potent) rises from -0.376 to -0.0709.
